SKKanGAS inh: blocks kanamycin growth of S. pyogenes SKKanGAS strain; 1.3% of 300,000 active; inhibition, % at 7.5 µM; AID 1662; BacTiter-Glo, 6 h;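 active means mean replicate score, as percent of positive control median, at least 50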;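 further: strain carries kanamycin resistance gene driven by streptokinase promoter and grows in 40 µg/ml kanamycin; loss of luminescence reflects streptokinase promoter inhibition or plain growth inhibition; 0% = median of DMSO wells and 100% = positive control at its reference dose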
NR3A LBD binder: NR3A (human) ligand-binding domain modulation; NR3A LBD differential scanning fluorimetry, Tm shift; 0% = protein alone, 100% = glycine-bound protein; 2.5% of 340,000 active; Tm shift relative to glycine control, % at 25 µM; AID 1259313;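 active means melting temperature shift of at least 10% of the positive control shift, at one fixed dose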
MPTP inh: blocks calcium-induced mitochondrial swelling | 1.4% of 360,000 active | isolated mouse mitochondria, Ca2+ swelling absorbance, 30 min | AID 602449 | inhibition, % at 10 µM;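 active means inhibition of 50% or more, scaled per plate between neutral and stimulator controls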;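 further: 0% = DMSO wells given calcium and 100% = 1 mM EGTA wells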
Beta apoptosis: beta cell apoptosis inhibition; INS-1E cytokine-induced death, ATP luminescence, 48 h; percent of positive-control rescue, neutral wells zero; protection from apoptosis, % (test concentration not listed); 0.8% of 300,000 active;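 active means Every replicate reaches about 75%, or at least half do and their mean reaches it too, limit read from the data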;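 further: 0% = cytokine-treated negative control wells and 100% = positive control rescue; higher means more ATP so stronger rescue from cytokine killing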
CSC inhib: cancer stem cell inhibition; cancer stem cell-like cells viability, luminescence; inhibition, % at 7.5 µM; 1.1% of 300,000 active; AID 2717; in the data active means inhibition above about 75%; tested in HMLE shEcad cells
Mdm2-MdmX inh: disrupts the human Mdm2-MdmX interaction; SaOS-2 split-luciferase Mdm2/MdmX complementation, luminescence; inhibition, % at 8 µM; 3% of 330,000 active;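 active means inhibition of at least 50% at 8 µM in the primary screen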
Target sequence (O15151 whole entry, looked up): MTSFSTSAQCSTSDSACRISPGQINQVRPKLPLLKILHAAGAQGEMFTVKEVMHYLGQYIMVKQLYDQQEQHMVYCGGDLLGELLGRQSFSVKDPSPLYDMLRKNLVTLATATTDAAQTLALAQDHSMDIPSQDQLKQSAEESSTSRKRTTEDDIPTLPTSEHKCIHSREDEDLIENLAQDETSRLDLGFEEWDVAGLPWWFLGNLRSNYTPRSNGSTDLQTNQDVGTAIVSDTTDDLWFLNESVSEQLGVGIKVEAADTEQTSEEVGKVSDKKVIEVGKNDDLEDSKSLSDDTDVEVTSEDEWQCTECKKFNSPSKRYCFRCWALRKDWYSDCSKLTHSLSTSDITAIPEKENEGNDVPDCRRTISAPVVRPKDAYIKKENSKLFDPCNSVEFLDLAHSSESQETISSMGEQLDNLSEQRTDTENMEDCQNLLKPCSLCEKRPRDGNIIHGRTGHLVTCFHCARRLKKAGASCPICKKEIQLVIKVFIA
Target sequence (Q00987 whole entry, looked up): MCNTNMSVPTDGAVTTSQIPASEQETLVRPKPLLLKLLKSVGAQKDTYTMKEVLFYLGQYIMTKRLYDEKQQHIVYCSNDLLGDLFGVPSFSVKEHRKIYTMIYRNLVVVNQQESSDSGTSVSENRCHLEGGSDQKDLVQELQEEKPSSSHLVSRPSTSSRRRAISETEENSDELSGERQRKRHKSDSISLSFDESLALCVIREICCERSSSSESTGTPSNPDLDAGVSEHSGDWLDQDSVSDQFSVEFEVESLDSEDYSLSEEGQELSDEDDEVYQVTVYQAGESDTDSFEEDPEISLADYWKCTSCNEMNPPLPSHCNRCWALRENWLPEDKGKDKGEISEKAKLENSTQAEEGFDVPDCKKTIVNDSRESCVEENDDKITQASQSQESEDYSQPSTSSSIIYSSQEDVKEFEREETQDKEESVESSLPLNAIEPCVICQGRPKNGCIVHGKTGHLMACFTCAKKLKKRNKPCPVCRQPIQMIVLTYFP
The depositor's hits bear a star; u = inconclusive; x = no result shown. Rows were chosen to be rich in hits. Some 6.9% of all compounds tested hit in one or more screens of this group.

SMILES	SKKanGAS inh	NR3A LBD binder	MPTP inh	Beta apoptosis	CSC inhib	Mdm2-MdmX inh
CC(C)(C)N1C(=O)c2ccc(C(=O)Nc3ccc(-c4nc5ccccc5[nH]4)cc3)cc2C1=O	3.5	34.7*	8.2	-1.3	x	9.5
CN(C)C(=O)CCc1ccc2c3c([nH]c2c1)[C@]1(C)[C@@H](C(=O)N2CCOCC2)C[C@H](CC(=O)NCCN2CCOCC2)C(=O)N1CC3	x	-0.5	0.1	x	x	0.3
CC1COc2c(N3CCN(C)CC3)c(F)cc3c(=O)c(C(=O)O)cn1c23 (stereo not drawn)	95.1*	0.6	x	-9.2	13.6	-15.8
Fc1ccccc1COc1cccc(/C=N/n2cnnc2)c1	-1.1	1.5	5.2	0.8	5.2	1.4
O=C(NC(=S)Nc1nc2c(s1)CCCC2)c1ccc(C(=O)c2ccccc2)cc1	31.2	-2.1	5.7	10.1	56.6	3.9
Cc1cc(C)c(C(=O)C(C)OC(=O)c2ccc(Cl)nc2)cc1C (stereo not drawn)	-5.5	0.4	-0.3	5.6	x	0.2
COc1ccc(OC)c(Nc2cc(C)c3ccccc3n2)c1	-3.8	-5.5	0.7	x	18.4	-13.1
Cc1cc(C)c(C)c(C(=O)c2ccccc2C(=O)O)c1C	-12.3	1.6	0.5	-3.6	-18.7	-12.3
Cc1ccc(-c2[nH]nc3c2C(c2ccsc2)C(C#N)=C(N)O3)cc1 (stereo not drawn)	11.1	12.5*	6.8	-7.9	-0.7	10.7
COc1ccc(Cl)cc1S(=O)(=O)N1CCC(C(=O)NCc2ccco2)CC1	-4.7	-1.1	-0.4	-1.0	-8.5	20.1
COc1ccc(-c2nc(-c3ccc(O)cc3O)cs2)cc1OC	31.0	26.2*	0.7	x	x	x
CC(C)(C)c1ccc(Oc2ccc(NC(=O)C3CC=CCC3C(=O)O)cc2)cc1 (stereo not drawn)	-9.6	-3.2	0.5	1.8	79.8*	-18.9
CCOC(=O)Nc1ccc(C)cc1Br	-5.1	-0.9	0.4	5.2	-9.2	22.8
CCc1ccccc1NC(=O)CN1CCN(C(=O)CN2C(=O)NC3(CCCCC3C)C2=O)CC1 (stereo not drawn)	x	20.8*	-1.8	x	x	16.9
CCOC(=O)[C@]12CCC=C1N(Cc1ccc(Cl)cc1Cl)C(=O)[C@H](CC(=O)NCC1CCCCC1)C2	x	x	-2.3	x	x	x
Cc1ccc(SCC(=O)Nc2ccc(-c3nc4ccccc4[nH]3)cc2)cc1	0.3	35.1*	6.4	1.2	3.6	3.3
CN(N=O)c1ccc(CC2CCc3ccccc32)cc1 (stereo not drawn)	x	15.4*	2.1	x	x	x
O=C(NCCN1CCC(n2c(=O)[nH]c3ccccc32)CC1)c1ccc(OC(F)(F)F)cc1	x	x	2.7	x	x	x
O=C(Cc1cccs1)N/N=C\c1ccc([N+](=O)[O-])s1	-1.2	0.2	-0.5	93.9*	-1.3	41.1
O=C(NCc1cccnc1)c1ccc(NS(=O)(=O)c2ccccc2)cc1	1.9	-0.3	-1.6	-2.8	-0.9	10.2
O=[N+]([O-])c1cccc(-c2cc3cccc[n+]3cc2-c2cccc([N+](=O)[O-])c2)c1	6.3	-0.5	0.2	-2.7	-2.7	19.2
CC1Oc2cc3oc4c(O)c5c(cc4c(=O)c3c(O)c2C1(C)C)C=CC(C)(C)O5 (stereo not drawn)	70.0*	3.4	x	2.0	-6.8	17.5
COc1ccc(N2CC(C(=O)N3CCN(Cc4ccc5c(c4)OCO5)CC3)CC2=O)cc1 (stereo not drawn)	-0.7	-0.5	0.8	x	9.9	3.7
CCCCCCCn1c(C)nnc1-c1cnn(C)c1N	-2.4	-1.2	-2.2	2.2	-4.1	-13.2
CCN(CC)c1ccc2cc(S(=O)(=O)c3ccc(C)cc3)c(=O)oc2c1	-6.6	-0.9	20.4	9.0	98.5*	18.9
SMILES	SKKanGAS inh	NR3A LBD binder	MPTP inh	Beta apoptosis	CSC inhib	Mdm2-MdmX inh
O=C(CCC1CCCC1)Nc1ccc(C(=O)NCc2cccnc2)cc1	-3.2	-0.8	2.2	100.1*	u	6.3
COCCNCCCCOc1ccc(Br)cc1C	6.0	-0.7	-0.4	-2.2	-4.3	18.2
COC(=O)c1ccc(S(=O)(=O)NCc2ccccn2)n1C	-4.0	0.8	0.4	-4.3	-2.6	-18.3
C/C(=N\Nc1ccc([N+](=O)[O-])cc1)c1cccc(N)c1	4.4	29.1*	0.8	2.4	-11.6	-22.2
CC(/C=C1\N=C(SCc2ccccc2)SC1=O)=C\c1ccccc1	4.3	-0.3	0.9	9.4	x	-17.5
CNC(=O)c1cc(S(=O)(=O)Nc2ccc(C)cc2C)ccc1C	-3.8	14.1*	-0.2	1.8	-13.0	27.6
CCn1c(=S)sc2c(=O)n(CC(=O)Nc3cccc(Cl)c3)c(C)nc21	10.7	33.1*	5.1	-1.5	17.3	14.8
N#Cc1ccccc1N/C=C/C(=O)c1ccc(Cl)cc1	-13.0	35.8*	5.9	-0.4	13.2	-153.3
COc1ccc(/C=C2/SC(=S)N(Cc3ccccc3)C2=O)cc1O	-1.2	19.5*	3.7	3.0	25.2	13.7
CCCCN1C(N)=NC[C@@H]1CCCCN	1.0	-0.1	-1.4	-1.4	-15.2	6.1
CCOc1ccc(/C=C(\C#N)C(=O)NCC2CCCO2)cc1OCC (stereo not drawn)	-1.0	12.6*	-0.2	-1.1	-19.4	11.1
O=S(=O)(c1ccc(Cl)cc1)N1CCCC(c2nc(-c3ccc(F)cc3)no2)C1 (stereo not drawn)	x	1.9	1.8	-4.9	19.9	25.5
O=C(O)c1ccc(OS(=O)(=O)c2ccc(Cl)s2)cc1	x	3.0	0.1	x	x	3.0
CCOC(=O)C(=NCCCN1CCOCC1)NNc1cccc(C(F)(F)F)c1	4.3	0.7	2.4	-1.8	85.5*	2.3
CCOc1ccc(C(=O)Nc2nnc(C3=COCCO3)o2)cc1	71.6*	-1.6	1.2	2.2	14.6	8.5
Cc1ccc(S(=O)(=O)Nc2ccc(-c3csc(-c4ccccc4)n3)cc2)cc1	40.0	24.4*	4.1	3.9	112.0*	45.3
N#Cc1ccccc1NC(=O)CN(Cc1ccccc1)Cc1ccccc1	10.4	16.2*	0.5	-7.9	9.3	20.6
COc1ccc(CCC(=O)OCC(=O)c2ccc(C)cc2)cc1	-14.7	56.3*	-0.1	-3.2	7.1	-3.8
N#Cc1ccc(Cn2c(-c3ccc(F)cc3)noc2=O)cc1	-5.7	-2.2	0.1	1.3	20.0	8.7
O=C(CCCNC(=O)c1ccc(Cl)cc1)Nc1cccc(S(=O)(=O)N2CCCCC2)c1	x	-3.0	-2.4	1.8	x	16.2
CCOc1ccccc1Nc1cc(C)c2cccc(C)c2n1	13.6	-8.5	3.0	9.5	29.9	-11.1

Screening data deposited in PubChem by several laboratories.
